SARS 3CLpro inh = SARS-CoV 3CLpro protease inhibition. recombinant SARS-CoV 3CLpro, quenched FRET peptide cleavage. 0.14% of 290,000 active. P0C6X7. AID 1706. inhibition, % at 6 µM; in the data active = inhibition above about 12%
Y pestis TopoI = Y. pestis Topo-I inhibition via cleavage products; Y. pestis Topo-I cleavage product accumulation, plate reader; activity, % at 10 µM; 0.064% of 360,000 active; in the data active = activity above about 50%, passing the limit was not always enough
SSB-PriA inh = K. pneumoniae PriA-SSBct interaction inhibition. AlphaScreen SSBct-PriA binding, biotinylated peptide. inhibition, % at 33 µM. 0.6% of 430,000 active; in the data active = inhibition mostly above about 37%, no sharp cut-off; inactive = mostly below about 20%;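 also: plate controls were negative control peptide for no effect and reference peptide for full effect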
MazF activator = increases E. coli MazEF RNase cleavage of RNA; P0AE70; FAM/BHQ RNA-DNA oligo cleavage fluorescence, 5 h; activation, % at 20 µM; 0.32% of 350,000 active; AID 504720; in the data active = activation above about 50%
Target sequence (P0AE70 whole entry, looked up): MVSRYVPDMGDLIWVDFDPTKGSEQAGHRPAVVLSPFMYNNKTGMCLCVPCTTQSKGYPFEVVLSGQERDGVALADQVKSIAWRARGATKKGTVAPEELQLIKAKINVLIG
Active calls of the source: *; i = inactive; nt = no result shown; ! = not active in a repeat. Rows were chosen to be rich in hits. Some 0.9% of all compounds tested hit in one or more screens of this group.

SMILES	SARS 3CLpro inh	Y pestis TopoI	SSB-PriA inh	MazF activator
COc1ccc(CNC(=O)N2CCC[C@H](c3nnc(-c4ccccc4F)s3)C2)cc1	nt	nt	-6	nt
Cc1ccc(-c2cn3cccc(C)c3n2)cc1N	nt	nt	1	nt
COc1ccc(S(=O)(=O)Nc2ccccc2C(=O)Nc2ccc(OC)cc2[N+](=O)[O-])cc1	nt	nt	44*	nt
O=[N+]([O-])c1ccc(C2CCCCC2=NOCc2ccccc2F)c([N+](=O)[O-])c1 (configuration not stated)	nt	nt	50*	nt
O=C(C1=NN[C@@H]2C(=O)N(c3cccc(C(F)(F)F)c3)C(=O)[C@H]12)c1ccc2ccccc2n1	1	-1	0	96*
O=C(NCc1ccccc1F)c1ccc(S(=O)(=O)Nc2cccc(C(F)(F)F)c2)cc1	1	3	-16	-4
O=C(NCCn1ccnc1-c1ncccn1)C1(c2ccccc2)CCOCC1	nt	nt	40*	nt
CC(=O)Nc1ccc(C(=O)Nc2nc(-c3cccnc3)cs2)cc1	5	-1	-1	-33
CN1CCN(C2CCN(Cc3ccc(O)c4ncccc34)CC2)CC1	nt	4	56*	5
C=CC(C)(O)CC[C@@H]1[C@@]2(C)CCCC(C)(C)[C@@H]2CC[C@@]1(C)O (some centres not stated)	nt	nt	-8	nt
COc1ccc(C)cc1S(=O)(=O)NCCc1ccc(N2CCCC2)cc1	nt	nt	22	nt
Cc1ccccc1OCCNc1cc(N2CCN(CCO)CC2)ccc1[N+](=O)[O-]	4	-4	42*	6
Cc1cc(N2CCN(c3ccccc3)CC2)nc(NCc2ccccc2)n1	1	3	16	55*
O=C(c1cccs1)N1CCCC(c2nnc(-c3cccs3)o2)C1 (configuration not stated)	nt	nt	-21	nt
Cc1ccc(CNc2ccc3c(c2)OCO3)cc1	-8	0	33	59*
Cc1cc(C)c2nc(C)cc(NC(=O)COc3ccccc3)c2c1	nt	nt	-17	nt
O=C(C1=C(O)C(=O)N(CCCN2CCOCC2)C1c1cccs1)c1ccco1 (configuration not stated)	nt	nt	-1	nt
CCOC(=O)c1ccc(NC(=O)C2(c3ccc(OC)cc3)CCCC2)cc1	-4	22	-20	7
N#C/C(=C\c1ccco1)C(=O)Nc1ccc(S(N)(=O)=O)cc1	-4	2	-2	11
Cc1ccc2cc3c(N)c4c(C)ccc(C)c4nc3nc2c1	1	-9	9	55*
Cc1cnc2n(c1=O)CC(C(=O)Nc1nc(-c3ccccn3)cs1)CS2 (configuration not stated)	nt	nt	25	nt
Cc1ccc(Nc2c(-c3ccc(N4CCOCC4)cc3)nc3ncccn23)cc1	-4	-1	97*	8
O=C(CSc1nnc(C2CCCCC2)n1-n1cccc1)Nc1ccc(OC(F)F)cc1	nt	nt	6	nt
Nc1c(Cl)ncnc1NN=Cc1ccc2ccccc2n1	nt	nt	54*	nt
COC(=O)/C=C1\NC(=Nc2nc(C)cc(C)n2)N(c2ccccc2)C1=O	nt	nt	-9	nt
SMILES	SARS 3CLpro inh	Y pestis TopoI	SSB-PriA inh	MazF activator
Cn1cc(C=C(C#N)C#N)c2ccccc21	-2	-1	-6	154*
COc1cc(NC(=O)COc2ccc3ccccc3c2)ccc1N1CCCCC1=O	nt	nt	6	nt
NC(Cc1cccc2ccccc12)=NOC(=O)COc1ccccc1	nt	nt	-76	nt
CN1CCCC1CCNC1C2CC3CC(C2)CC1C3 (configuration not stated)	0	-4	41*	0
Cc1nnsc1C(=O)NCCn1ncc2c(N3CCOCC3)ncnc21	nt	nt	-19	nt
O=S(=O)(c1ccc(Cl)s1)N1CCN(c2ccc(-c3ccccn3)nn2)CC1	nt	nt	55*	nt
O=C(c1ccncc1)N1CCCC[C@H](c2ccc(F)cc2)C1	nt	nt	-7	nt
O=[N+]([O-])c1cc(Cl)c2cccnc2c1O	-1	4	67*	-9
Cc1ccc(C(c2ccc(C)o2)c2cccc([N+](=O)[O-])c2O)o1	5	-5	45*	0
COc1ccc2c(c1)c1nc3ccccc3nc1n2CCCN1C(=O)c2ccccc2C1=O	2	-2	8	698*
COc1ccc(Br)c(C(=O)OCc2cc(=O)oc3cc(C)ccc23)c1	3	16	1	86*
COc1ccccc1NS(=O)(=O)c1ccc(N/N=C/c2ccccc2C(=O)O)c([N+](=O)[O-])c1	nt	nt	i	nt
COC(=O)c1ccc(NC(=O)CSc2ccc(-c3ccccn3)nn2)cc1	3	4	37*!	-5
O=Cc1sc(Nc2ccccc2)nc1Cl	5	0	-8	-5
CCc1cc(C(=O)OC)c(NC(=O)CC2Nc3cc(C)c(C)cc3NC2=O)s1 (configuration not stated)	-2	1	2	153*
CCN1C(=O)C(NC(C)=O)c2cc(Br)ccc21 (configuration not stated)	-5	3	-13	1
Cc1ccc(C)c(Nc2nc(-c3ccccn3)cs2)c1	nt	nt	69*	nt
COc1ccccc1NC(=O)C1=C(C)Nc2nc(-c3cccs3)nn2C1c1ccccc1[N+](=O)[O-] (configuration not stated)	nt	nt	35*	nt
COc1ccccc1OCC(=O)Nc1cc(C)nn1-c1nc2c(cnn2-c2cccc(C)c2)c(=O)[nH]1	nt	nt	18	nt
OCCN(Cc1cccnc1)Cc1ccccn1	nt	-7	42*	-14
CCCN1C(=O)/C(=C/c2c(NCCCOC(C)C)nc3c(C)cccn3c2=O)SC1=S	-1	-4	-11	436*
CN(c1ccccc1)S(=O)(=O)c1ccc(C(=O)Nc2nc(-c3ccc(Br)s3)cs2)cc1	nt	nt	-13	nt
CCCN1CCCc2ccccc21	-4	6	39*	4
O=C(COC(=O)C1CCC1)Nc1ccccc1Sc1ccccc1	-3	24	-72	-2
COc1ccc(C(=O)Nc2ccccc2-c2nnn(CC(=O)NCc3ccco3)n2)cc1	-2	9	-14	-2
SMILES	SARS 3CLpro inh	Y pestis TopoI	SSB-PriA inh	MazF activator
O=C(Nc1ccccc1)N(CCN1CCOCC1)Cc1cccc(Cl)c1	5	73*	6	1
Cc1ccc(Nc2c([N+](=O)[O-])cc(C(=O)N3CC(=O)Nc4ccccc43)cc2[N+](=O)[O-])c(C)c1	6	13	43*	10
Fc1cccc(-c2noc(Cc3nc(-c4ccccc4Cl)cs3)n2)c1	nt	nt	-20	nt
CC1CCN(S(=O)(=O)c2ccc3c(c2)oc(=O)n3CC(=O)N2c3ccccc3CC2C)CC1 (configuration not stated)	5	30	98*	-16
CC(C)[C@H](NC(=O)c1ccccc1Cl)C(=O)Nc1nc(-c2ccccn2)cs1	3	11	8	5
Cc1ccc(Nc2nc(Cl)c(C=O)s2)cc1Cl	6	-13	-19	53*
Cc1cc(C)nc(N=C2NC(=O)CC3C(=O)NCCN23)n1 (configuration not stated)	nt	nt	-17	nt
CS(=O)(=O)NC1CCC(Oc2cnccn2)CC1 (configuration not stated)	nt	nt	-19	nt
CS(=O)(=O)Nc1cccc(NC(=O)C2CN(C(=O)c3cnccn3)C2)c1	nt	nt	-9	nt
CCCN(CCC)c1ccc(C(=S)N2CCNCC2)cc1	nt	nt	36*	nt
COc1ccc2nc(N(CCN(C)C)C(=O)c3ccc(C(=O)c4ccccc4)cc3)sc2c1	-2	39	50*	7
COC(=O)C1=C(C)N(Cc2ccccc2)C(=NCCc2c[nH]c3ccccc23)N[C@H]1c1cccc(F)c1	nt	-22	18	17
CCCN1CCCc2cc(CCNC(=O)COc3ccc(Cl)cc3)ccc21	nt	nt	73*	nt
COc1ccc(NC2=NC(=S)N(c3ccccc3C)C23CCCCC3)cc1	0	8	-9	-7

Bioassay records deposited in PubChem by several laboratories.
